From the supplement of paper PMC10849652
About 8,800 targets were measured; listed, in parts, are those with a hit and a random draw of the rest. About 0.5% of all pairs of compound and target were hits. Unmarked numbers belong to inactive results.

Key:
Assay in all cases: log2 fold change, soluble protein after heating vs DMSO (PISA); higher = thermal stabilisation; K562 lysate, 10 uM; active = over 0.2 and 3.5 SD of the protein, either way, in both replicates (recomputed)
alvocidib = compound: CN1CC[C@H](c2c(O)cc(O)c3c(=O)cc(-c4ccccc4Cl)oc23)[C@H](O)C1 [alvocidib]
Procedure, shortened: (§1)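 K562 pellets were dounce-homogenised in PBS pH 7.4 with 1 mM MgCl2, and the crude extract at 1 mg/mL protein was treated with 10 μM compound for 30 min. Aliquots were heated for 3 min across 48°C-58°C, pooled, and brought to 0.5% NP-40 at 4°C; soluble protein was the supernatant after 21,000xg for 90 min. Soluble protein was quantified by TMTpro 16plex LC-MS/MS with channel sums equalised, and reported as log2 fold change in thermal stability against DMSO controls, with values from duplicates.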

Tubastatin A = compound: CN1CCc2c(c3ccccc3n2Cc2ccc(C(=O)NO)cc2)C1 [Tubastatin A]
Procedure, shortened: as §1

[1] = compound: CNC(=O)C1=CC=CC=C1NC2=NC(=NC=C2Cl)NC3=C(C=C(C=C3)N4CCOCC4)OC
Procedure, shortened: as §1

defactinib = compound: CNC(=O)c1ccc(Nc2ncc(C(F)(F)F)c(NCc3nccnc3N(C)S(C)(=O)=O)n2)cc1 [defactinib]
Procedure, shortened: as §1

[2] = compound: CNc1nc(-c2ccc3c(N)n[nH]c3c2)cc(N2C[C@@H](C(=O)NC3CCCCC3)CC[C@H]2C)n1
Procedure, shortened: as §1

encorafenib = compound: COC(=O)N[C@@H](C)CNc1nccc(-c2cn(C(C)C)nc2-c2cc(Cl)cc(NS(C)(=O)=O)c2F)n1 [encorafenib]
Procedure, shortened: as §1

[3] = compound: COC(=O)[C@H](CCSC)NC(=O)C1=C(C=C(C=C1)NC[C@H](CS)N)C2=CC=CC=C2
Procedure, shortened: as §1

alisertib = compound: COc1cc(Nc2ncc3c(n2)-c2ccc(Cl)cc2C(c2c(F)cccc2OC)=NC3)ccc1C(=O)O [alisertib]
Procedure, shortened: as §1

[4] = compound: COc1cc2nc(-c3cc(F)ccc3O)nc(N[C@@H]3CNC[C@H]3C(C)(C)O)c2cc1OC
Procedure, shortened: as §1

gefitinib = compound: COc1cc2ncnc(Nc3ccc(F)c(Cl)c3)c2cc1OCCCN1CCOCC1 [gefitinib]
Procedure, shortened: as §1

lapatinib = compound: CS(=O)(=O)CCNCc1ccc(-c2ccc3ncnc(Nc4ccc(OCc5cccc(F)c5)c(Cl)c4)c3c2)o1 [lapatinib]
Procedure, shortened: as §1

pictilisib = compound: CS(=O)(=O)N1CCN(Cc2cc3nc(-c4cccc5[nH]ncc45)nc(N4CCOCC4)c3s2)CC1 [pictilisib]
Procedure, shortened: as §1

crizotinib = compound: C[C@@H](Oc1cc(-c2cnn(C3CCNCC3)c2)cnc1N)c1c(Cl)ccc(F)c1Cl [crizotinib]
Procedure, shortened: as §1

[5] = compound: C[C@H](C1=CC=C(C=C1)C(=O)NC2=C3C=CNC3=NC=C2)N
Procedure, shortened: as §1

duvelisib = compound: C[C@H](Nc1ncnc2nc[nH]c12)c1cc2cccc(Cl)c2c(=O)n1-c1ccccc1 [duvelisib]
Procedure, shortened: as §1

gandotinib = compound: Cc1cc(Nc2cc(CN3CCOCC3)c3nc(C)c(Cc4ccc(Cl)cc4F)n3n2)n[nH]1 [gandotinib]
Procedure, shortened: as §1

tozasertib = compound: Cc1cc(Nc2cc(N3CCN(C)CC3)nc(Sc3ccc(NC(=O)C4CC4)cc3)n2)n[nH]1 [tozasertib]
Procedure, shortened: as §1

doramapimod = compound: Cc1ccc(-n2nc(C(C)(C)C)cc2NC(=O)Nc2ccc(OCCN3CCOCC3)c3ccccc23)cc1 [doramapimod]
Procedure, shortened: as §1

bafetinib = compound: Cc1ccc(NC(=O)c2ccc(CN3CC[C@H](N(C)C)C3)c(C(F)(F)F)c2)cc1Nc1nccc(-c2cncnc2)n1 [bafetinib]
Procedure, shortened: as §1

[6] = compound: Cc1cccc(CC(=O)N2CCc3c2ccc(-c2cn(C)c4ncnc(N)c24)c3F)n1
Procedure, shortened: as §1

Sequence of UniProt Q99766 (Q99766 whole entry, looked up): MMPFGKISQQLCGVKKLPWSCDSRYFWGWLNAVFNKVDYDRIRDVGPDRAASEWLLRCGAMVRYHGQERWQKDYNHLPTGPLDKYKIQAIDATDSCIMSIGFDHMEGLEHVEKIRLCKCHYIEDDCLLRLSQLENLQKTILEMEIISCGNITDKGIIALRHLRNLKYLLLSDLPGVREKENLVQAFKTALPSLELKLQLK
Sequence of UniProt Q9Y2V7 (Q9Y2V7 whole entry, looked up): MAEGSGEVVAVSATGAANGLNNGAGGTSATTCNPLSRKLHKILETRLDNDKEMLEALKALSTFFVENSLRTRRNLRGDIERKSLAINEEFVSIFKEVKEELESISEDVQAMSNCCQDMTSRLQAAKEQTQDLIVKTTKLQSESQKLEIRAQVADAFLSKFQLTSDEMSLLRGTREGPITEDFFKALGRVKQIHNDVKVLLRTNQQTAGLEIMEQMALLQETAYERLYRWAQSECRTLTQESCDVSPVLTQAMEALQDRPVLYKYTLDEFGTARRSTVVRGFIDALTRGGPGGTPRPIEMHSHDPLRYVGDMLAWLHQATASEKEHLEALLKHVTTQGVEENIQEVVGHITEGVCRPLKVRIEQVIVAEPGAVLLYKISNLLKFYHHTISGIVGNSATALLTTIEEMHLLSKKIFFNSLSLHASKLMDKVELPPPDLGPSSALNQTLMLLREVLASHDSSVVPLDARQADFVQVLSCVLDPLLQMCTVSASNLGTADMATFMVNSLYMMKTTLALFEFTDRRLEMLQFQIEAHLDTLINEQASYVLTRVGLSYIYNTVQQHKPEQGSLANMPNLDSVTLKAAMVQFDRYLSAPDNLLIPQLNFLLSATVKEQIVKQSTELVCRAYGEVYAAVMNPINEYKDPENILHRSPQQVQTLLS
Sequence of UniProt Q9BY43 (Q9BY43 whole entry, looked up): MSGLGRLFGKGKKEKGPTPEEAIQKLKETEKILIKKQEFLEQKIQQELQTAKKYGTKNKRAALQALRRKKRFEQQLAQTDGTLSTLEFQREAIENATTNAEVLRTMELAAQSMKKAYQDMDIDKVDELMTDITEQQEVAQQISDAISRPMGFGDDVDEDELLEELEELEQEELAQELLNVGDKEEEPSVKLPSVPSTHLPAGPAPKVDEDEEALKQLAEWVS
Sequence of UniProt Q9UHI6 (Q9UHI6 whole entry, looked up): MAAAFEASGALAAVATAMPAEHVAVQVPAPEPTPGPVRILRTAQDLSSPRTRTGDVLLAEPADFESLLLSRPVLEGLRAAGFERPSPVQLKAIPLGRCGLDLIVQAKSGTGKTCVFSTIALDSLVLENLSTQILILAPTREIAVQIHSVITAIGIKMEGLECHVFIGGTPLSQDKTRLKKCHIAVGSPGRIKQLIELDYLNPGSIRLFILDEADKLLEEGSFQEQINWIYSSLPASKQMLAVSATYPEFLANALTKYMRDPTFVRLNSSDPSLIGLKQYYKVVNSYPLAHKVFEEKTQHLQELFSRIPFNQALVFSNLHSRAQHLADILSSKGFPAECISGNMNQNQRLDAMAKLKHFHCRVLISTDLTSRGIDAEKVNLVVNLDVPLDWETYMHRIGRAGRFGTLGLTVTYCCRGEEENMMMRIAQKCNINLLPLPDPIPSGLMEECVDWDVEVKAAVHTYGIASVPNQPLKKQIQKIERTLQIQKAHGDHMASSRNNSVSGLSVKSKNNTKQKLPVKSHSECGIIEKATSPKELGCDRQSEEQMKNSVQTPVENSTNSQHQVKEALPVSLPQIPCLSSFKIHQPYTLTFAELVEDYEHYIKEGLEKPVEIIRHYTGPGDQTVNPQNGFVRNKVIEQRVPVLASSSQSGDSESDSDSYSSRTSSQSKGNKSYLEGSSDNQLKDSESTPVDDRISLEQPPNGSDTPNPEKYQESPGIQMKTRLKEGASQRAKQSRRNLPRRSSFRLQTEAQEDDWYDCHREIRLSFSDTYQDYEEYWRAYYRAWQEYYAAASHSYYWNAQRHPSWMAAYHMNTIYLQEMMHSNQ
Sequence of UniProt Q8WWK9 (Q8WWK9 whole entry, looked up): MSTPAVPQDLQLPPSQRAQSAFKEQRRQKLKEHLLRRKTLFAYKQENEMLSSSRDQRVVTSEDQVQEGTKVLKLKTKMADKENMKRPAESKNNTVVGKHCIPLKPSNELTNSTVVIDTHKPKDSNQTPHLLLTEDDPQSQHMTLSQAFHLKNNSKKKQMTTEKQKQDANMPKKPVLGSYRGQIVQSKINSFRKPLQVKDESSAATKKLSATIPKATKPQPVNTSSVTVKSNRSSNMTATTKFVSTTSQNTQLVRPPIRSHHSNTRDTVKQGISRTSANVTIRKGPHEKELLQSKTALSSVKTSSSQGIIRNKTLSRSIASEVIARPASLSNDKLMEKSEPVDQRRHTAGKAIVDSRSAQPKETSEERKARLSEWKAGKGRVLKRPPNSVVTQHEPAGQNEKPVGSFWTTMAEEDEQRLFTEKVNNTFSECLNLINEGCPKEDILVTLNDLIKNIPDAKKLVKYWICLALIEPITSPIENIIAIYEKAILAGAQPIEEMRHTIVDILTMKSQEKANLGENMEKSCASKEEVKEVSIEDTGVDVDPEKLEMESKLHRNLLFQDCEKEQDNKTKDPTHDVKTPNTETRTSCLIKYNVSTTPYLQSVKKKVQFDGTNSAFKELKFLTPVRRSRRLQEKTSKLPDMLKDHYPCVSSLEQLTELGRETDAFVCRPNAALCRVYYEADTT
Sequence of UniProt Q7Z401 (Q7Z401 whole entry, looked up): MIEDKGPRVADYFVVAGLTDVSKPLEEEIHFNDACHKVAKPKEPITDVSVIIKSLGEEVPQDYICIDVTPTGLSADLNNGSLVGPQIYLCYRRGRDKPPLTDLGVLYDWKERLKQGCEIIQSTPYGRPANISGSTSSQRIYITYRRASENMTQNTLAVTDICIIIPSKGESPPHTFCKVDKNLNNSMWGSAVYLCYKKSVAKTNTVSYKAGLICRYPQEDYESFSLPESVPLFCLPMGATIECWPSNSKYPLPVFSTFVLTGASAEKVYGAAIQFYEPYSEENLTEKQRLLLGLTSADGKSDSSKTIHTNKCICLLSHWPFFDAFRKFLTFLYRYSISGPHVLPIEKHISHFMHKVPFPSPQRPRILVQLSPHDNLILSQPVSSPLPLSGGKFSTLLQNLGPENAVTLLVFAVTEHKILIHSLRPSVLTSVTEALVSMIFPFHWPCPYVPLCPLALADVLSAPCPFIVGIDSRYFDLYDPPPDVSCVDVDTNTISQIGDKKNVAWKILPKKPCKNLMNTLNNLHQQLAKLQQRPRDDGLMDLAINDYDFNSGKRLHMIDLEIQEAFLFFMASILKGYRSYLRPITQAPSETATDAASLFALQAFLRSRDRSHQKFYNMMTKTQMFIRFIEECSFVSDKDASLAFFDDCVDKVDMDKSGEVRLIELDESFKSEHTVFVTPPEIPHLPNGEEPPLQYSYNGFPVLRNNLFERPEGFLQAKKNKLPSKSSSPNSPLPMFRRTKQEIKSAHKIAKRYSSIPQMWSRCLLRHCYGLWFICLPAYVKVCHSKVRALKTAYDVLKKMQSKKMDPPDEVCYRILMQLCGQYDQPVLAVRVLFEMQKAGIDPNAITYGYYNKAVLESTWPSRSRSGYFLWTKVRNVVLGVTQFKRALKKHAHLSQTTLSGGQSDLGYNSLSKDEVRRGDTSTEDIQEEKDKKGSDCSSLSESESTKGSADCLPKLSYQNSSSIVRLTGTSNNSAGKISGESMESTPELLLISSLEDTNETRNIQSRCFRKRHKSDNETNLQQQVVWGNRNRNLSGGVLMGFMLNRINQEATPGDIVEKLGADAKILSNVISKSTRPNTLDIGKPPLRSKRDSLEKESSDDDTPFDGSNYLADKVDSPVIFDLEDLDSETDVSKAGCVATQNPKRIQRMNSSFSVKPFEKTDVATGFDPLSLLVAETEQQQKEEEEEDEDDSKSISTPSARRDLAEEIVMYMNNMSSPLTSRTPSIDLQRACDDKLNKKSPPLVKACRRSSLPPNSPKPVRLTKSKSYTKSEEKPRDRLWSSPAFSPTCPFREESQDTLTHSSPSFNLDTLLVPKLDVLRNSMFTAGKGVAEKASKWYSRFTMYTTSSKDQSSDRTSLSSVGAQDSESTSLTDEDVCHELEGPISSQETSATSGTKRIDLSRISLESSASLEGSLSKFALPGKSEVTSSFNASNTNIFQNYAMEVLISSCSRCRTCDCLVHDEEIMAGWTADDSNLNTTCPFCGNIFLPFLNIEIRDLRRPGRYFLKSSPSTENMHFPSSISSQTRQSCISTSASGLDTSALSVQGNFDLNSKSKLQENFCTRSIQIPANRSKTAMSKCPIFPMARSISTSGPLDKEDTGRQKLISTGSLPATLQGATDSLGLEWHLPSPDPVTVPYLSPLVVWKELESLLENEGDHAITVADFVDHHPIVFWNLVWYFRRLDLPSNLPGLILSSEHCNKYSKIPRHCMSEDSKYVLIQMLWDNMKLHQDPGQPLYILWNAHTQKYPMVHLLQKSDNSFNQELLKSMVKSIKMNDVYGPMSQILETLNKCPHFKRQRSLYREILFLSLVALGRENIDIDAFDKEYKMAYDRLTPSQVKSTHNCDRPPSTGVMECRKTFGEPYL
Sequence of UniProt P06732 (P06732 whole entry, looked up): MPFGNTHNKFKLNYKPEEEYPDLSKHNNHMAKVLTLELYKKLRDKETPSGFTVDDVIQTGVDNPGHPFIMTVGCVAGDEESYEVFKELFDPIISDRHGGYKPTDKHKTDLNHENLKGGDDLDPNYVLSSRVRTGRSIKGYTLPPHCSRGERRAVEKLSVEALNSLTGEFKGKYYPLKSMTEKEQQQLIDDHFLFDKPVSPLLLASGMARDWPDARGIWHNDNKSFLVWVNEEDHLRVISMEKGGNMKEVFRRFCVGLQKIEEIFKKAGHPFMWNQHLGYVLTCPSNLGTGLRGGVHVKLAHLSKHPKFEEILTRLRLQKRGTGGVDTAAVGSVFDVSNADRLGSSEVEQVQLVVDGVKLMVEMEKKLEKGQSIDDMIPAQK
Sequence of UniProt Q8WUH1 (Q8WUH1 whole entry, looked up): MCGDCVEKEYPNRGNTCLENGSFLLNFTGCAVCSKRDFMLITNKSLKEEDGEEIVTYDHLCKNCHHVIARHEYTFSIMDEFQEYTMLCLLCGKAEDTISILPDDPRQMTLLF

| Target | log2 fold change (alvocidib) | log2 fold change (Tubastatin A) | log2 fold change [1] | log2 fold change (defactinib) | log2 fold change [2] | log2 fold change (encorafenib) | log2 fold change [3] | log2 fold change (alisertib) | log2 fold change [4] | log2 fold change (gefitinib) | log2 fold change (lapatinib) | log2 fold change (pictilisib) | log2 fold change (crizotinib) | log2 fold change [5] | log2 fold change (duvelisib) | log2 fold change (gandotinib) | log2 fold change (tozasertib) | log2 fold change (doramapimod) | log2 fold change (bafetinib) | log2 fold change [6] |
| --- | --- | --- | --- | --- | --- | --- | --- | --- | --- | --- | --- | --- | --- | --- | --- | --- | --- | --- | --- | --- |
| DENND4A isoform 2 (UniProt Q7Z401) | -0.067 | -0.141 | -0.024 | 0.077 | -0.001 | 0.013 | 0.032 | -0.018 | 0.17 | -0.041 | -0.034 | 0.001 | -0.038 | -0.206 | -0.067 | 0.045 | -0.027 | -0.009 | -0.064 | 0.203 |
| CIC (UniProt I3L2J0) | 0.005 | -0.03 | 0.072 | 0.041 | 0.035 | -0.002 | 0.052 | -0.027 | 0.158 | -0.098 | -0.074 | -0.02 | -0.002 | -0.052 | -0.047 | 0.006 | 0.02 | -0.036 | -0.08 | 0.037 |
| DES (UniProt P17661) | -0.144 | 0.091 | -0.023 | -0.056 | 0.26 | 0 | -0.029 | -0.017 | 0.117 | 0.04 | -0.079 | -0.03 | -0.082 | -0.301 | 0.098 | 0.13 | -0.014 | 0.047 | -0.051 | 0.121 |
| DPM1 (UniProt O60762) | 0.084 | 0.055 | -0.005 | 0.037 | 0.041 | 0.01 | 0.083 | 0.047 | 0.013 | -0.041 | -0.003 | 0.009 | 0.009 | 0.028 | -0.018 | -0.097 | -0.014 | -0.046 | -0.061 | 0.061 |
| CORO1A (UniProt P31146) | 0 | -0.02 | 0.013 | -0.034 | 0.037 | -0.051 | 0.144 | -0.018 | -0.021 | -0.037 | -0.018 | -0.058 | -0.008 | -0.069 | 0.038 | 0.037 | 0.089 | 0.009 | -0.028 | -0.001 |
| CNOT4 isoform 6 (UniProt O95628) | 0.015 | -0.011 | -0.009 | 0.001 | -0.069 | 0.076 | -0.051 | -0.003 | -0.041 | -0.007 | 0.039 | -0.06 | 0.146 | -0.093 | -0.011 | 0.075 | -0.027 | -0.234 (active) | -0.054 | 0.028 |
| DMAC2L (UniProt Q99766) | 0.029 | 0 | -0.056 | 0.022 | 0.018 | 0.016 | -1.03 (active) | 0.074 | 0.031 | 0.061 | -0.021 | -0.036 | 0.012 | -0.048 | -0.037 | 0.047 | 0.087 | 0.002 | 0.009 | 0.1 |
| CHML (UniProt P26374) | -0.019 | 0.008 | -0.004 | -0.025 | 0.002 | 0.003 | 0.005 | 0.014 | 0.011 | 0.012 | -0.006 | -0.003 | 0.022 | -0.012 | 0.006 | 0.013 | -0.004 | -0.025 | 0.094 | 0.004 |
| DDX20 (UniProt Q9UHI6) | 0.042 | -0.213 | -0.001 | -0.03 | -0.026 | 0.076 | 0.01 | 0.016 | -0.006 | 0.025 | -0.041 | 0.024 | -0.088 | 0.029 | 0.008 | -0.137 | -0.065 | 0.015 | -0.016 | 0.054 |
| CHURC1 isoform 2 (UniProt Q8WUH1) | 0.002 | 0.002 | 0 | 0.051 | 0.024 | -0.068 | -0.005 | 0.013 | -0.145 | -0.025 | 0.012 | 0.043 | -0.047 | 0.026 | 0.049 | -0.014 | -0.032 | -0.01 | -0.019 | -0.001 |
| COG6 (UniProt Q9Y2V7) | 0.026 | -0.062 | 0.059 | -0.028 | 0.059 | -0.026 | 0.034 | 0.016 | -0.017 | 0.006 | 0.012 | -0.019 | -0.104 | -0.137 | 0.014 | -0.115 | -0.011 | 0.037 | -0.071 | 0.142 |
| CKAP2 (UniProt Q8WWK9) | -0.059 | -0.009 | 0.071 | -0.075 | 0.028 | 0.097 | -0.092 | -0.044 | 0.049 | 0.06 | -0.004 | -0.02 | -0.027 | 0.064 | 0.016 | 0.016 | 0.034 | -0.001 | 0.019 | -0.009 |
| CKM (UniProt P06732) | -0.126 | -0.091 | -0.049 | -0.033 | -0.037 | 0.016 | 0.026 | -0.015 | 0.031 | -0.065 | -0.041 | -0.035 | -0.13 | -0.431 (active) | 0.087 | 0.096 | -0.078 | -0.019 | -0.023 | 0.113 |
| CHMP4A isoform 2 (UniProt Q9BY43) | -0.096 | 0.048 | -0.01 | 0.007 | 0.039 | 0.026 | -0.001 | 0.028 | 0.043 | 0.041 | 0.009 | 0.022 | -0.047 | -0.227 (active) | -0.001 | 0.182 | -0.01 | 0.054 | -0.036 | 0.18 |
| CHEK1 (UniProt O14757) | 0.01 | 0.072 | -0.063 | -0.021 | -0.002 | 0.002 | -0.008 | 0.008 | -0.178 | 0.013 | -0.008 | -0.003 | -0.021 | 0.174 | -0.009 | -0.014 | 0.017 | 0.04 | -0.025 | 0.015 |
| COG3 (UniProt Q96JB2) | -0.023 | -0.09 | 0.042 | -0.016 | -0.041 | -0.013 | -0.045 | 0.032 | -0.018 | -0.026 | -0.036 | -0.054 | -0.062 | -0.036 | 0.006 | -0.064 | 0.015 | 0.03 | 0.003 | 0.093 |
